Data reported in PubChem BioAssay AID1663 (Broad Institute, 2009).
About 660 (0.22%) of roughly 300,000 compounds were called active. For the sample, actives were picked, then their nearest neighbours and some compounds at random. A number with no mark means an inactive call.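 The calls were made as follows: active = mean replicate score, as percent of positive control, at or above 50; inconclusive = mean below 50 but at least one replicate at or above 50; inactive = mean and every replicate below 50.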

experiment: blockers of SFLLRN-triggered platelet ATP release – cell-based, MLPCN, human platelets, primary screen (AID 1663); conditions: human platelet-rich plasma, SFLLRN dense granule ATP release, luminescence; active compounds read high;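 compounds screened at 7.5 µM in platelet-rich plasma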

| SMILES | inhibition |
| --- | --- |
| O=C(CSc1nnc(SCc2ccc(F)cc2)s1)Nc1ccc(C(=O)O)cc1 | 65.9% (active) |
| COc1ccc(-c2nc(N)sc2C2(O)C(=O)Nc3c(Br)cc(F)cc32)cc1OC (configuration not stated) | 7.83% |
| O=C(CN(C(=O)c1nsc(Cl)c1Cl)c1cccc(F)c1)NC1CCCC1 | -4.29% |
| OC(CNCc1ccc(Cl)c(Cl)c1)c1ccccc1 (configuration not stated) | 52.7% (active) |
| COc1ccccc1OCc1ccc(C(=O)N2CCN(C)CC2)o1 | -1.97% |
| COC(=O)[C@@]12CCCN1[C@H](c1ccc(-c3ccc(F)cc3)c(OC)c1)[C@H]1C(=O)N(C)C(=O)[C@H]12 | 0.984% |
| CCC1CCCCN1C(=S)Nc1ccc(S(=O)(=O)Nc2ncccn2)cc1 (configuration not stated) | -1.83% |
| COc1ccc(/C=N/NC(=O)c2ccc3c(c2)OCCO3)c(OC)c1 | -1.2% |
| CC1(c2ccc(Cl)cc2Cl)NC(=O)N(CC(=O)Nc2cccnc2Cl)C1=O (configuration not stated) | -2.12% |
| COCCN(CCOC)c1nc(N)c2c(N)nc3c(c2c1C#N)CC(=O)N3Cc1ccc(Cl)cc1 | -8.74% |
| Cc1nc(N)c(Br)c(C)c1Br | -11.2% |
| COCCNC(=O)NC(=O)COC(=O)C1(c2ccc(Cl)cc2)CC1 | 11.8% |
| O=C(Nc1ccn(Cc2ccccc2)n1)c1cccc(F)c1 | 7.39% |
| CC(C)(C)NC(=O)NC(=O)COC(=O)C1c2ccccc2Oc2ccccc21 | -3.75% |
| C=CCn1c(-c2ccc(Cl)cc2)ccc(C#N)c1=O | 1.51% |
| CCCCc1ccc(S(N)(=O)=O)cc1 | 5.59% |
| Cc1cccc(NC(=O)CCn2c(=O)oc3ccccc32)c1 | 8.63% |
| CCOC(=O)C1C(c2ccc(OC)c(OC)c2)c2c([nH][nH]c2=O)CC1(C)O (configuration not stated) | 57.3% (active) |
| CN(C)NC(=O)C(NC(=O)c1ccc(N)cc1)C12CC3CC(CC(C3)C1)C2 (configuration not stated) | -0.607% |
| Cc1cccc(N=C2NN=C(c3c[nH]c4ccccc34)CS2)c1 | -0.733% |
| COc1ccc(/C=N/NC(=O)Cn2cc(C(F)(F)F)ccc2=O)cc1 | 3.51% |
| CN(C)c1nc(=Nc2cccc(Cl)c2)ss1 | -3.66% |
